Screening results as filed in PubChem BioAssay.
Most compounds without a hit are left out; they make up all but 2.8% or so of the library.
GLP-1R agonist: agonists of human GLP-1 receptor; Potency, µM (series often up to 45.6 µM), for inactives: at the top dose activation, most hits filed as activators; AID 624172; HEK293 GLP-1R CRE-luciferase, luminescence, 4-6 h; cells express a hypersensitive GLP-1R form; actives 0.007% (n = 380,000); note: % of control where 0% means no effect
Target sequence (P43220 whole entry, looked up): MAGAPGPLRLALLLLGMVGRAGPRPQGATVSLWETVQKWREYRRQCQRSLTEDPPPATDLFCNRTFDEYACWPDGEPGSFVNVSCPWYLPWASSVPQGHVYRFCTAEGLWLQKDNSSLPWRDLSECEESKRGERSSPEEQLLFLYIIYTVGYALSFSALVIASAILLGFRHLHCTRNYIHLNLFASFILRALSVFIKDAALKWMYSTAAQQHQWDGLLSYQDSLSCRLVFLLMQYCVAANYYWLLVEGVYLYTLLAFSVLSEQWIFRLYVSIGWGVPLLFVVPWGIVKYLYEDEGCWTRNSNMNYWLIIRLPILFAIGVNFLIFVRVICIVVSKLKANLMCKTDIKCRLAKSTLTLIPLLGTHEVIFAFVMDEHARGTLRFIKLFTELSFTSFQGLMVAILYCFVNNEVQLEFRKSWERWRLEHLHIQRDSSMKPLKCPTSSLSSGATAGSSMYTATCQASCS
HEK293 tox: cytotoxicity in counter-screen for GLP-1R inverse agonists; AID 624418; Potency, µM (doses to about 38.3 µM), for inactives: at the top dose activity change, negative = inhibition, actives largely listed as inhibitors; HEK293 cAMP-luciferase reporter cells, luminescence, 24 h; actives 0.13% (n = 410,000);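 note: loss of luciferase light is scored as toxicity; % is set by controls: 0 for no effect and ±100 for the full control effect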
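Cells in DMEM/10% Nu serum/1% pen-strep, 1536-well format. Pre-incubated 12 h, dosed with 23 nL compound, incubated a further 24 h. Luciferase detection, 12 min at room temp, luminescence.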
BRCA1 expr up: BRCA1 expression activation | MCF7-BRCA1-FFLuc reporter, luminescence, 48 h; response scale: scaled: vehicle 0%, 10 µM genistein 100% | Potency, µM (doses to about 46.1 µM), for the others: at the highest dose activation, hits mostly activators | actives 1.1% (n = 380,000) | AID 624202; note: nearly all actives have a fitted effect of over 80% in size
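Luminescence from a BRCA1-driven firefly luciferase in MCF7 cells was the read-out, taken 15 min after substrate addition following 48 h compound exposure at 37 °C. Data were normalized to a 10 microM genistein control and DMSO vehicle.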
Mito fusion act: inhibitors of mitochondrial division or activators of mitochondrial fusion; S. cerevisiae fusion-defective mutant growth rescue, CellTiterGlo 48 h; Potency, µM (titrated, usually from 46.1 µM), for the others: at the top dose growth rescue (activation), hits mostly activators; actives 0.23% (n = 320,000); note: % of control where 0% means no effect; nearly all actives have a fitted effect of over 45% in size
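Read-out: ATP-based luminescence (CellTiterGlo, 10 min ambient) reporting growth of fusion-defective ts yeast after 48 hours at 37C on glycerol/ethanol YPEG medium in the presence of compound.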
GLP-1R inv ag: GLP-1 receptor (human) inverse agonism; P43220; HEK293 GLP-1R CRE-luciferase, luminescence, 24 h; GLP-1R form is constitutively active; Potency, µM (doses to about 38.3 µM), without a hit: top-dose activity change, negative = inhibition, actives largely listed as inhibitors; actives 1.6% (n = 410,000); note: % is set by controls: 0 for no effect and ±100 for the full control effect; nearly all actives have a fitted effect of over 55% in size
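Inverse agonists were sought by their lowering of basal cAMP reporter luciferase output in HEK293 cells stably carrying constitutively active human GLP-1R, after 24 h compound treatment.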
Starred values were filed as active, the others as inactive; ? = inconclusive; . = no result shown. Calls come from the whole dose curve; as a rule, active = well fitted curve in the direction sought with a large enough effect; inconclusive = small, poorly fitted or top-dose-only effect, or another doubt; inactive = no such curve, though single readings can be large; an effect the other way counts as inactive or inconclusive. Potency is the fitted concentration of half-maximal effect.

SMILES | GLP-1R agonist | HEK293 tox | BRCA1 expr up | Mito fusion act | GLP-1R inv ag
COc1ccc(NC(=O)c2ccc3c(c2)N(C)CCS3)cc1 | 13% | 0% | 10µM* | 0% | ?
Cc1cc(Cl)ccc1NC(=S)NC1CCCC1 | 20% | ? | 1% | -16% | ?
O=C1/C(=C/c2ccsc2)CC/C1=C\c1cccs1 | . | . | . | 12µM* | .
Cc1ccc(NC(=O)c2ccc3c(c2)nnn3C)cc1 | 6% | 2% | 7.1µM* | 2% | 3%
Cc1ccc(NC(=O)C2C3C=CC4(O3)C2C(=O)N(CCCN2CCCC2)C4C(=O)NC2CCCCC2)cc1Cl (configuration not stated) | 12% | -7% | -29% | -6% | -35%
Oc1ccc(Nc2nc3ccccc3nc2Nc2ccc(O)cc2)cc1 | -40% | ? | -83% | 1% | -81%
Cc1cccc(N(CC(O)Cn2c3ccccc3c3ccccc32)S(=O)(=O)c2ccc(F)cc2)c1 (configuration not stated) | . | ? | . | . | 13µM*
O=C(Cn1c(=O)oc2ccccc21)NCCc1ccccc1Cl | -1% | -6% | -1% | -2% | ?
O=c1c2cc3c(cc2[nH]c(=S)n1Cc1ccco1)OCO3 | -1% | -3% | -25% | -6% | 7%
CSc1nc2cc(Oc3cccc(Cl)c3Cl)c(Cl)cc2[nH]1 | 5% | -2% | -16% | 4% | 11µM*
COc1cccc(N2CCN(c3c4c(nc5nncn35)CCC4)CC2)c1 | . | 4% | . | . | -28%
CCCCN1C(=O)C(O)(c2ccccc2)c2cc(Br)ccc21 (configuration not stated) | 15% | -5% | -7% | -4% | 13µM*
CCOC(=O)N1CCN(S(=O)(=O)c2ccc(C(=O)N(CCCN(C)C)c3nc4ccc(OC)cc4s3)cc2)CC1 | -2% | -5% | -12% | -1% | ?
O=C(CN1C(=O)NC(Cc2c[nH]c3ccccc23)C1=O)Nc1cccc(S(=O)(=O)N2CCCCCC2)c1 (configuration not stated) | -9% | -7% | -79% | -5% | ?
S=C1c2ccccc2CN1c1ccccc1 | 16% | -5% | 86% | 0% | -1%
Cc1ccn2c(NC3CCCCC3)c(-c3cccc(-c4cccc(Cl)c4)c3)nc2c1 | -4% | ? | -36% | 7% | 4µM*
Oc1ccccc1-c1nc2c3ccccc3c3ccccc3c2[nH]1 | -5% | -2% | -32% | ? | ?
Cc1ccc(Cl)cc1-n1ncc2c(NC3CCCCCC3)ncnc21 | . | -28% | . | . | 4.5µM*
COCCc1nc2ccc(C(=O)N3CCCCC3COC)cc2o1 (configuration not stated) | -1% | -18% | 12% | -3% | -3%
O=C(c1ccccc1)c1ccc2c(c1)OCCOCCOCCO2 | -8% | 3% | 40% | 3% | 22%
Cc1ccnc(Nc2nc3ccccc3o2)n1 | -6% | ? | -47% | -13% | 2.5µM*
Cc1nnc(SCc2ccc3c(c2)OCO3)s1 | -6% | 16% | 8.9µM* | -2% | 0%
O=C(CSCc1ccc(F)cc1)N1CCc2c([nH]c3ccccc23)C1c1ccc(F)cc1 (configuration not stated) | . | -5% | . | . | 4.5µM*
O=C(Nc1nccs1)c1ccc(-c2ccccc2Cl)o1 | 5% | -4% | 95% | ? | ?
COCCCNCCOCCOc1ccc(Cl)cc1C(C)(C)C | -14% | ? | -99% | -11% | 3.5µM*
